{
  "source": "PubChem BioAssay AID493200",
  "about": "(National Center for Advancing Translational Sciences (NCATS), 2011)",
  "note": "Records with an inconclusive call do not appear. Unmarked numbers belong to inactive results. Active and inactive are the calls of the source. The call rests on the fitted dose curve; in most records, active means well fitted activation curve with a large enough effect; inconclusive means small, poorly fitted or top-dose-only effect; inactive means no such curve, though single readings can be large or run the other way. Potency means the concentration at half of the fitted maximal effect.",
  "data": [
    {"test": "qHTS Assay for Rab9 Promoter Activators: Initial hit validation from the primary screen; on activation: % of control where 0% means no effect", "conditions": "Huh7 Rab9 promoter luciferase reporter, 24 h; series mostly up to 46.1 µM; activation: at the top concentration", "summary_of_the_method": "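Huh7 cells stably carrying a Rab9 promoter–luciferase construct, plated in reduced-serum medium with 10% FBS, rested 2 h, then exposed to compounds in DMSO for 24 h at 37C. Luminescence read 10 min after adding Amplite luciferase reagent.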", "units": {"activation": "%"}, "values": [
      {"smiles": "Cc1ccccc1NC(=O)CSc1ccc(-c2cccnc2)nn1", "activation": 2.88},
      {"smiles": "CCOC(=O)c1cc2sccc2n1CC(=O)N1CCCc2ccccc21", "activation": -13.2},
      {"smiles": "Cc1ccc(CNC(=O)Nc2ccc(C)cc2)cc1", "Potency": "19900 nM (active)"},
      {"smiles": "CC(C)(C)C(=O)N/C(N)=N/c1nc2ccccc2o1", "Potency": "628 nM (active)"},
      {"smiles": "Nc1ccc(C(=O)Nc2ccccc2N)cc1", "Potency": "15800 nM (active)"},
      {"smiles": "Cc1[nH]n(-c2cccc3ccccc23)c(=O)c1/C=N/c1sc2c(c1C#N)CCC2", "activation": 6.46},
      {"smiles": "O=C(CCCC(=O)N(CC(=O)NC1CCCCC1)c1cccc(F)c1)Nc1ccccn1", "activation": -0.895},
      {"smiles": "CCOC(=O)CSc1nc2cc(C)ccc2cc1C#N", "Potency": "996 nM (active)"},
      {"smiles": "COc1ccccc1CNC(=O)COc1ccc(C)cc1", "activation": -5.69},
      {"smiles": "NC(=O)C1(NC(=O)[C@@H]2CC3(CC(c4cccc(NC(=O)[C@@H]5CCC(=O)N5)c4)=NO3)CN2C(=O)c2ccccc2)CC1", "note": "(stereo not given in full)", "activation": 6.9},
      {"smiles": "Cc1ccc(C(=O)NCc2ccc3c(c2)OCO3)cc1C", "Potency": "25000 nM (active)"},
      {"smiles": "CCOc1cc(C2C(C#N)=C(N)Oc3n[nH]c(C)c32)ccc1OCCN1CCOCC1", "note": "(stereo not given)", "activation": 0.655},
      {"smiles": "N#CC/C(N)=N/NC(=O)CCCNc1ncc(C(F)(F)F)cc1Cl", "Potency": "19900 nM (active)"},
      {"smiles": "COc1ccc2oc(=O)c(C(=O)NC(C)c3ccccc3)cc2c1", "note": "(stereo not given)", "activation": 3.92},
      {"smiles": "O=C(CCCN1C(=O)C(c2ccccc2)Oc2cccnc21)Nc1ccccc1Cl", "note": "(stereo not given)", "activation": -7.99},
      {"smiles": "COc1ccc(C)cc1N(C(=O)CNC(=O)c1ccco1)C(C(=O)NC1CCCC1)c1cccnc1", "note": "(stereo not given)", "activation": -0.431},
      {"smiles": "COc1ccc(/C=C\\C(=O)c2c(O)ccc3c(C)cc(=O)oc23)cc1OC", "activation": -38.2},
      {"smiles": "CCc1cc(C(=O)Nc2ccccc2)cs1", "Potency": "2810 nM (active)"},
      {"smiles": "C=CCOC(=O)N1CCN(c2cccc(C(F)(F)F)c2)CC1", "activation": -5.55},
      {"smiles": "CC1CN(C(=O)c2ccncc2)CC(C)O1", "note": "(stereo not given)", "activation": -3.44},
      {"smiles": "C=CCn1c(C)nnc1SCC(=O)Nc1nccs1", "activation": 1.83},
      {"smiles": "CCOC(=O)c1ccc(NC(=O)Oc2cc(C)c(Cl)cc2C(C)C)cc1", "activation": 3.5},
      {"smiles": "Cc1ccc2c(c1)sc1nc(=O)n(-c3ccccc3)c(=O)n12", "Potency": "499 nM (active)"},
      {"smiles": "O=C(NCCc1ccccc1)c1cc2ncc(Br)cn2n1", "Potency": "25000 nM (active)"},
      {"smiles": "COc1ccc(S(=O)(=O)NC(C(=O)NCCc2ccccn2)C(C)C)cc1", "note": "(stereo not given)", "activation": 1.37},
      {"smiles": "Cc1nc(-c2ccc(S(=O)(=O)Oc3ccc(Cl)cc3Cl)s2)cs1", "activation": -13.4},
      {"smiles": "O=C(C[N+]1(CC#Cc2ccccc2)CCCCC1)c1ccccc1", "activation": 0.37},
      {"smiles": "COc1ccc(C(c2nnnn2CCc2ccccc2)N2CCN(C3CCCC3)CC2)cc1", "note": "(stereo not given)", "activation": -10.4},
      {"smiles": "CC(C)CC(=O)N1CCN(c2ccc(NC(=O)c3ccco3)cc2)CC1", "activation": 15.4},
      {"smiles": "O=C(CN1C(=O)COc2ccc(Cl)cc21)NCC1CCCO1", "note": "(stereo not given)", "activation": -7.34},
      {"smiles": "CCOC(=O)CSc1nc2cc3c(cc2cc1C#N)OCO3", "Potency": "888 nM (active)"},
      {"smiles": "COCCNC(=O)C1CCC(CNS(=O)(=O)c2ccc(F)cc2)CC1", "note": "(stereo not given)", "activation": -4.18},
      {"smiles": "O=[N+]([O-])c1cnccc1Nc1ccc(F)cc1", "activation": -3.24},
      {"smiles": "COc1cccc(CNC(=O)CN(c2cc(C)cc(C)c2)S(=O)(=O)c2c(C)noc2C)c1", "activation": -7.14},
      {"smiles": "COC(=O)c1ccc(NC(=O)c2ccc3nc(C)sc3c2)cc1", "Potency": "560 nM (active)"}
    ]}
  ]
}
